Test results from the OligoGym collection.

biological target: CLN5; test: pooled miR-30 sensor sort-seq; sequence = guide strand; conditions: shRNA
Also: reference of the scale not given here.

Sequence	sensor-assay potency score (higher = more potent)
TTATAAAACAAATAGAACTGTT	-0.281
TATAAAACAAATAGAACTGTTT	-0.137
TTTAACTTTATGCACCAAGGAA	-0.689
TCTATGTTCTTGAACTCTGCTC	0.0222
TTCTTGTATAGTTGGTTTCTAT	-0.695
TTAACTTTATGCACCAAGGAAG	-0.963
ATGTTCTTGAACTCTGCTCCAA	-1.05
TGTTCTTGAACTCTGCTCCAAA	-0.828
TTGACAATAAGGATCAGGTTTT	-0.121
TACATAACTGATATGAACCATA	-0.617
TTTCCTTCCAGTGAACATCATC	-0.843
TAGCTTGACAATAAGGATCAGG	-0.401
TTCAATGTCATCATCACCCTCC	0.818

biological target: CLRN3; test: as above; conditions: shRNA

Sequence	sensor-assay potency score (higher = more potent)
TAAAACTGCAAACTTTTTCTTT	-0.472
TTCAGTATCTCTAAAACTGCAA	-0.132
TAAAGCATTTGGAACAACTCTT	0.169
TTACCATGCTGAATTGTCCAGA	-0.037
TCTCTAACAGCAATCGTACTGG	-0.178
TTGTCCAGAGAAGCTAACCAGT	-1.23
TCTAACAGCAATCGTACTGGTG	-0.061
TAAGTGATGAAAATGCTCCCAT	0.574
TATATTTAGAAGAATGACGAGC	-0.483
TTGAAGCAGAGTCTCTAACAGC	-0.854
TTTGAATACCACACAGACCAGC	-1.01
ATTTGGAACAACTCTTCGGAGA	-1.11

biological target: CMAS; test: as above; conditions: shRNA

Sequence	sensor-assay potency score (higher = more potent)
TTTAGCTGGATTTAAATTCAGA	-0.846
TAGAGCTGTCTTTTGAAACTTC	0.56
TATATATATATCACAAACCAAA	-1.7
TTTCACTCCATCGAAACTGATG	-0.871
TTTGAAACTTCAGAACTTCTTC	0.8
TACATTTGCAAATGTATCCAAC	-0.636
TTCATCTACAACTGCTAGCTTG	-0.562
TAGTGAGGTAGAGCTGTCTTTT	-0.742
TCATCTACAACTGCTAGCTTGT	-0.405
TTCTTTAATAAACTTATCCCAA	-0.589
TTCGATGAACTTGTGCACCAAA	-0.973
TACAACTGCTAGCTTGTCTGAT	-0.274

biological target: CMIP; test: as above; conditions: shRNA

Sequence	sensor-assay potency score (higher = more potent)
TTCGAGGTGAGGATCTTGCTGA	0.014
TCTTTCAAGACAACTTCCCAGC	-0.735
TTCTCTGAGAGCAGTTTCGAGA	-0.721
